About 83,000 compounds went through this panel and 20% of them were active in at least one assay; those are over-represented in the sample as a whole.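 Plates (96-well) were seeded with cells, treated with compound at one concentration, and incubated for 48 hours before percent growth was determined.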 Values without a mark were called inactive. Activity calls are given as the source filed them. How the source made its calls: active means growth percent below 10; inactive means the rest.

From PubChem BioAssay (NCI) come the findings set out here.

The subject of the first assay is UACC-257 melanoma. The experiment in a line: NCI-60 one-dose screen, 48 h (100 = growth as untreated, 0 = no growth, -100 = all killed). As to conditions: 10 µM unless noted.
In the case of `N#Cc1nc(-c2ccccc2)oc1N1CCC(C2(C(F)(F)F)N=N2)CC1`, the growth is 102%. As to `C/C(=C(\c1ccc(O)cc1)c1ccc(OCCN2CCCCCC2)cc1)c1ccc(Cl)cc1`, the growth was -81.8% (active). Take `COc1ccc(C(=O)c2c(N)c(C#N)cn2-c2ccc(Cl)cc2Cl)cc1`: the growth is 98.2%. The same measure, in the same setting: the value for `C#C[C@]1(O)CC[C@H]2[C@@H]3CC=C4c5sc(Nc6cccc(F)c6)nc5CC[C@]4(C)[C@H]3CC[C@@]21C` was 44%; that for `C[C@@H]1OCC2(CCN(c3cnc(C(=O)Nc4cc(F)cc5cccnc45)cn3)CC2)[C@@H]1N` was 102%; that for `Cn1c(SCC(=O)c2ccc(F)cc2)nc2ccccc2c1=O` was 107%. Same read-out and setting: the result for `O=C(CCCCCC/C=C\c1csc(Br)n1)NO` reads 82%. As for `COc1ccc(-c2cc(-c3ccc(N4CCOCC4)cc3)n3c(n2)nc2ccccc23)cc1OC`, the growth is 97.7%.

Regarding `CN(C)c1cccc2c(S(=O)(=O)Nc3cccc(-c4csc(NC(=O)CCCCCN5CCN(CCO)CC5)n4)c3)cccc12`, the growth was 78.3%. As for `O=c1nc(Nc2ccc([N+](=O)[O-])cc2O)sc2ccccc12`, the growth was 65%. Same read-out and setting: the result for `CCc1cc(OC(=O)N2CCC(N3CCCCC3)CC2)ccc1Nc1cc(-c2ccc(-n3cccn3)cc2)[nH]n1` reads -49.1% (active); that for `COc1ccc(-c2c(C(N)=O)c(N)n(Cc3nc4ccccc4[nH]3)c(=O)c2C#N)c(OC)c1`, 112%; that for `CCOC(=O)Nc1ccc2c(ccn2C(=O)c2cccc(F)c2)c1`, 74.4%. Same read-out and setting: the value for `CN(C)CCCOc1ccc(C(=C(c2ccccc2)C2CCCC2)c2ccc(OCCCN(C)C)cc2)cc1` was -88.7% (active); that for `CN1CCC[C@]2(C)[C@H]3CC[C@@H]4[C@@H]5[C@H]6OC[C@@]5(CCC6(C)C)CC[C@@]4(C)[C@]3(C)CC[C@H]2C1(C)C` was 107%. Same read-out and setting: the value for `CNC(=O)c1cc(-c2ccc(NC(=S)Nc3cccc(C(F)(F)F)c3)cc2)nc2cccnc12` was 104%; that for `CC1(C)C=Cc2cc(/C(N)=N/C(N)=N/c3nc4ccccc4s3)ccc2O1` was 104%. On to `C#Cc1cc(C(=O)Nc2ccc(CNCCN3CCOCC3)c(C(F)(F)F)c2)ccc1C`, for which the growth is 98.6%. The same measure, in the same setting: the value for `CC(C)(O)c1cncc(-c2ccc3ncc(C#N)c(N4CCc5cc(F)c(Cl)cc54)c3c2)c1` was 11%; that for `CN1CCN(Cc2ccc(/C=N/Nc3ccnc4cc(Cl)ccc34)cc2)CC1` was 111%; that for `Cc1ccc(C(=O)CSc2nnc(-c3ccc(-c4ccc(Cl)cc4)nc3C)o2)cc1` was 118%. Still for that read-out and setting: the result for `Cc1ccccc1N1CCN(C2=C(Cl)C(=O)c3ncccc3C2=O)CC1` reads 21.7%. On to `O=C1Nc2ccccc2/C1=C/c1ccc(OCC(=O)c2ccccc2)cc1`, for which the growth is 105%. Still for that read-out and setting: the result for `CC1=C(C)C(=O)C(Nc2ccc3c(c2)OCCO3)=C(Br)C1=O` reads 102%; that for `CCN(CC)c1ccc(/C=N/NC(=O)c2ccc(S(N)(=O)=O)cc2)c(O)c1`, -10.2% (active); that for `Cc1ccc(S(=O)(=O)NCCCNc2nc(Nc3ccc(N4CCN(C)CC4)cc3)nc3ccsc23)cc1`, -73.2% (active). As to `CN1CCN(Cc2ccc(NC(=O)c3cncc(C#Cc4cnc5ccc(NCCO)nn45)c3)cc2C(F)(F)F)CC1`, the growth is -6.58% (active). On to `COC(=O)c1cccc(NC2=C(Cl)C(=O)c3nc(C)ccc3C2=O)c1`, for which the growth is 62%. Still for that read-out and setting: the result for `O=C1Nc2cc(Cl)ccc2/C1=C\c1ccc(OCc2ccccc2)cc1` reads 116%; that for `Cc1ccc(-c2csc(N/N=C/c3cccs3)n2)cc1`, 97.1%; that for `O=[N+]([O-])c1ccc(NC(=S)NNC(=S)Nc2ccc(Br)cc2)cc1`, 95.2%.

The next assay has as its system M14 melanoma. The assay is described as above. As to conditions: 10 µM unless noted.
As to `NC(=O)n1c(=O)n(-c2cccc(C(F)(F)F)c2)c(=O)c2cc(-c3ccc(F)cc3F)ccc21`, the growth was 11.1%. Still for that read-out and setting: the result for `O=C1CSC(c2cn(-c3ccccc3)nc2-c2ccc(Cl)cc2)N1c1ccccc1` (stereo unspecified) reads 99.3%. On to `COc1ccc(/C=N/NC(=O)CSc2nc(-c3cnccn3)cc(-c3cccs3)c2C#N)cc1`, for which the growth is 77.4%. On to `C#Cc1cc(OC)c(C(=O)Nc2ccc(F)cc2C(=O)Nc2cccc(S(=O)(=O)C(F)(F)F)c2)cn1`, for which the growth was 16.7%. Consider `CN1c2ccccc2Sc2cc(/C=N/Nc3ccnc4cc(Cl)ccc34)ccc21`, for which the growth was 92.7%.

For `O=C(/C=C/c1cccc(F)c1)c1cccc(OCCCOc2cccc(C(=O)/C=C/c3cccc(F)c3)c2)c1`, the growth was 92%. `CN1CCN(Cc2ccc(NC(=O)c3cncc(C#Cc4cnc(N)nc4)c3)cc2C(F)(F)F)CC1`: the growth is -19.3% (active). As to `O=C(CSc1nc2ccccc2c(=O)n1-c1ccc(Cl)c(Cl)c1)Nc1ccc(S(=O)(=O)Nc2ccc(Cl)nn2)cc1`, the growth is 86.2%. On to `Cc1[nH]c(C(=O)Nc2ccc(C(N)=O)cc2N2CCOC(C)C2)c(Cl)c1Cl` (stereo unspecified), for which the growth was 101%.

For the compound `N#Cc1nc(-c2ccccc2)oc1N1CCC(C2(C(F)(F)F)N=N2)CC1`, the growth was 102%. On to `C/C(=C(\c1ccc(O)cc1)c1ccc(OCCN2CCCCCC2)cc1)c1ccc(Cl)cc1`, for which the growth is -86.5% (active). For `COc1ccc(C(=O)c2c(N)c(C#N)cn2-c2ccc(Cl)cc2Cl)cc1`, the growth is 91.2%.

As for `C#C[C@]1(O)CC[C@H]2[C@@H]3CC=C4c5sc(Nc6cccc(F)c6)nc5CC[C@]4(C)[C@H]3CC[C@@]21C`, the growth is 11%.

As for `C[C@@H]1OCC2(CCN(c3cnc(C(=O)Nc4cc(F)cc5cccnc45)cn3)CC2)[C@@H]1N`, the growth was 81.5%. On to `Cn1c(SCC(=O)c2ccc(F)cc2)nc2ccccc2c1=O`, for which the growth was 95.8%. Turning to `O=C(CCCCCC/C=C\c1csc(Br)n1)NO`, the growth is 93.9%. As for `COc1ccc(-c2cc(-c3ccc(N4CCOCC4)cc3)n3c(n2)nc2ccccc23)cc1OC`, the growth was 93.1%. On to `CN(C)c1cccc2c(S(=O)(=O)Nc3cccc(-c4csc(NC(=O)CCCCCN5CCN(CCO)CC5)n4)c3)cccc12`, for which the growth was 73.7%. In the case of `O=c1nc(Nc2ccc([N+](=O)[O-])cc2O)sc2ccccc12`, the growth is 17.5%. Consider `CCc1cc(OC(=O)N2CCC(N3CCCCC3)CC2)ccc1Nc1cc(-c2ccc(-n3cccn3)cc2)[nH]n1`, for which the growth is -85.5% (active). The same measure, in the same setting: the value for `COc1ccc(-c2c(C(N)=O)c(N)n(Cc3nc4ccccc4[nH]3)c(=O)c2C#N)c(OC)c1` was 102%; that for `CCOC(=O)Nc1ccc2c(ccn2C(=O)c2cccc(F)c2)c1` was 25.3%.

Regarding `CN(C)CCCOc1ccc(C(=C(c2ccccc2)C2CCCC2)c2ccc(OCCCN(C)C)cc2)cc1`, the growth was -80.7% (active). For `CN1CCC[C@]2(C)[C@H]3CC[C@@H]4[C@@H]5[C@H]6OC[C@@]5(CCC6(C)C)CC[C@@]4(C)[C@]3(C)CC[C@H]2C1(C)C`, the growth was 97.9%. For `CNC(=O)c1cc(-c2ccc(NC(=S)Nc3cccc(C(F)(F)F)c3)cc2)nc2cccnc12`, the growth is 99.3%. Consider `CC1(C)C=Cc2cc(/C(N)=N/C(N)=N/c3nc4ccccc4s3)ccc2O1`, for which the growth is 103%. Still for that read-out and setting: the value for `C#Cc1cc(C(=O)Nc2ccc(CNCCN3CCOCC3)c(C(F)(F)F)c2)ccc1C` was 101%; that for `CC(C)(O)c1cncc(-c2ccc3ncc(C#N)c(N4CCc5cc(F)c(Cl)cc54)c3c2)c1` was 10.3%. For the compound `CN1CCN(Cc2ccc(/C=N/Nc3ccnc4cc(Cl)ccc34)cc2)CC1`, the growth was 96.9%. Still for that read-out and setting: the result for `Cc1ccc(C(=O)CSc2nnc(-c3ccc(-c4ccc(Cl)cc4)nc3C)o2)cc1` reads 98.2%; that for `Cc1ccccc1N1CCN(C2=C(Cl)C(=O)c3ncccc3C2=O)CC1`, 36.2%; that for `O=C1Nc2ccccc2/C1=C/c1ccc(OCC(=O)c2ccccc2)cc1`, 95.7%. As for `CC1=C(C)C(=O)C(Nc2ccc3c(c2)OCCO3)=C(Br)C1=O`, the growth was 106%. For the compound `CCN(CC)c1ccc(/C=N/NC(=O)c2ccc(S(N)(=O)=O)cc2)c(O)c1`, the growth is 1.08% (active). The same measure, in the same setting: the value for `Cc1ccc(S(=O)(=O)NCCCNc2nc(Nc3ccc(N4CCN(C)CC4)cc3)nc3ccsc23)cc1` was -69.6% (active); that for `CN1CCN(Cc2ccc(NC(=O)c3cncc(C#Cc4cnc5ccc(NCCO)nn45)c3)cc2C(F)(F)F)CC1` was -70.9% (active); that for `COC(=O)c1cccc(NC2=C(Cl)C(=O)c3nc(C)ccc3C2=O)c1` was 98.3%. Take `O=C1Nc2cc(Cl)ccc2/C1=C\c1ccc(OCc2ccccc2)cc1`: the growth was 96.2%. `Cc1ccc(-c2csc(N/N=C/c3cccs3)n2)cc1`: the growth is 90.4%. `O=[N+]([O-])c1ccc(NC(=S)NNC(=S)Nc2ccc(Br)cc2)cc1`: the growth is 87.9%.
